High-throughput results deposited in PubChem BioAssay by National Center for Advancing Translational Sciences (NCATS).
Most compounds without a hit are left out; they make up all but 7% or so of the library.
DRD3 agonist: qHTS of D3 Dopamine Receptor Agonist: qHTS; D3R DiscoveRx beta-arrestin cells, luminescence, 90 min; max activation, %; 0.58% of 410,000 active; AID 652048, 2013; in the data active means max activation above about 30%; further: 0% is about no effect
Target sequence (P35462 whole entry, looked up): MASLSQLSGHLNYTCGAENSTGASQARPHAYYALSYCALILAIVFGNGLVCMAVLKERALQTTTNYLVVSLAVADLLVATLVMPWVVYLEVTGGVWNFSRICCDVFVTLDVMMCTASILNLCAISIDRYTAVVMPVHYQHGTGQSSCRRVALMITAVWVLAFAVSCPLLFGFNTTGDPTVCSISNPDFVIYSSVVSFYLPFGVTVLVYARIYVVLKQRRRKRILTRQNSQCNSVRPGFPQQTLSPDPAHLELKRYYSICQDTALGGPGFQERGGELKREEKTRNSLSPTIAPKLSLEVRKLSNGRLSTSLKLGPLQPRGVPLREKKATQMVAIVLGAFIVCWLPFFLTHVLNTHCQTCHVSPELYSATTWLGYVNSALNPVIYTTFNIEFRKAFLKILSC
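Cells at 1500/well, incubated overnight, then treated with pinned compounds (dopamine as control) for 90 min at 37 degrees C. DiscoveRx reagent added for 30 - 60 minutes at room temperature; luminescence read.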
ATXN2 expr inh: Primary qHTS for Inhibitors of ATXN expression | 0.72% of 360,000 active | HEK-293 ATXN2-luciferase reporter, luminescence, 24 h | Potency, µM (top dose mostly 57 µM), inactives show top-dose activity change, negative = inhibition, most hits filed as inhibitors; further: potency means the concentration at half of the fitted maximal effect; on the % scale 0 is the no-effect control and ±100 the full control effect; nearly all actives have a fitted effect of over 55% in size
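qHTS (up to 57 uM final) was run with 24 h compound exposure of reporter cells at 37 °C. Each well was multiplexed: SteadyGlo luminescence measured ATXN2-luciferase expression after a fluorogenic Gly-Phe-AFC viability readout (25 uM final).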
a7 integrin act: qHTS for Activators of Integrin-Mediated Alleviation for Muscular Dystrophy. alpha7betagal myoblasts, beta-gal FDG fluorescence, 48 h. Potency, µM (highest dose often 38.3 µM), inactives show top-dose activation, most hits filed as activators. 0.064% of 350,000 active;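 further: potency means the concentration at half of the fitted maximal effect; 100% = response of the positive control SU9516; nearly all actives have a fitted effect of over 60% in size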
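alpha7betagal+/- myoblasts (passage 13, 250/well) treated 48 h at 37C with compounds at 1:260 dilution of DMSO stock. Lysed, then beta-galactosidase activity read as FDG fluorescence (ex 480/em 540) after 30 min, with pre-read for autofluorescence.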
D3 antag: qHTS of D3 Dopamine Receptor Antagonist: qHTS. D3R cells, DiscoveRx beta-arrestin luminescence, antagonist mode; stronger effect = lower value. max response, negative = inhibition, %. AID 652054, 2013. 2.5% of 360,000 active; in the data active means max response below about -50%; inconclusive means no clear call, values can overlap the other calls; further: on the % scale 0 is the no-effect control and ±100 the full control effect
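Cells plated overnight at 1500 cells/well, then exposed to library compounds with dopamine controls for 90 minutes at 37 degrees C. DiscoveRx reagent added for 30–60 minutes at room temperature; luminescence read, quantitative HTS format.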
IL-1B inflam inh: qHTS for Inhibitors of Inflammasome Signaling: IL-1-beta AlphaLISA Primary Screen; activity change, % at 57.5 µM; 4.7% of 360,000 active; THP-1 LPS/ATP IL-1B secretion, AlphaLISA, 16 h; stronger effect = lower value; in the data active means activity change below about -50%; inconclusive means mostly about -30% to -49%; further: on the % scale 0 is the no-effect control and ±100 the full control effect
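Secreted IL-1B measured by AlphaLISA bead assay after 16 h compound exposure of THP-1 cells; compounds (final up to 57.5 uM) added 1 h before LPS (250 ng/mL) and ATP (1.25 mM) stimulation; lower signal means less secretion.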
ATXN viability: Viability Counterscreen for Primary qHTS for Inhibitors of ATXN expression | S2 cells (HEK-293 line with an ATXN2-luciferase reporter) viability, CellTiter-Fluor protease fluorescence, 24 h | Potency, µM (series often up to 56.7 µM), hits mostly cytotoxic | 0.49% of 400,000 active | AID 651635, 2014; further: potency means the concentration at half of the fitted maximal effect; nearly all actives have a fitted effect of over 40% in size
The depositor's hits bear a star; i = inactive; ? = inconclusive; . = no result shown; [ ] = remark or other dose. Unless noted, the call rests on the fitted dose curve; in most records, active means well fitted curve in the direction sought with a large enough effect; inconclusive means small, poorly fitted or top-dose-only effect, or another doubt; inactive means no such curve, though single readings can be large; an effect the other way counts as inactive or inconclusive.

SMILES	DRD3 agonist	ATXN2 expr inh	a7 integrin act	D3 antag	IL-1B inflam inh	ATXN viability
CC(=O)c1cc(NC(=O)c2cccc(C(F)(F)F)c2)c(=O)oc1C	-9.6	-2.4%	-54.7%	-8.9	-63.9*	i
COc1ccc(CN2CCC(CNS(=O)(=O)c3cccc(C(F)(F)F)c3)CC2)cc1	-20.0	-12.3%	?	?	?	i
O=C(Nc1ccc(N2CCCCC2)cc1)c1ccccn1	2.2	1.78µM*	-9.0%	1.5	-3.2	i
COc1cc(NC(=O)COc2cccc3c2OC(C)(C)C3)cc(OC)c1OC	-9.5	?	?	59.3	0.0	i
O=C(NCc1ccco1)c1ccc2sc([C@@H]3O[C@H](CO)[C@@H](O)[C@H]3O)nc2c1	5.8	11.4%	.	3.8	17.9	i
Cc1ccc(CN2CCSc3ccc(C(=O)NC4CCN(Cc5ccccc5)CC4)cc32)cc1	-19.2	?	-38.9%	-82.5*	-81.8*	?
O=C(Cc1ccccc1)NC(NC(=S)Nc1cc(Cl)ccc1Cl)C(Cl)(Cl)Cl (stereo not drawn)	-3.8	-1.2%	-21.4%	?	24.0	i
O=C(Nc1ccccc1)C1Cc2c(-c3ccccc3Oc3ccccc3)ccnc2O1 (stereo not drawn)	9.5	?	.	-8.9	-56.8*	?
Cc1ccc(N2C(S)=C(C#N)C(=O)NC23CCCCC3)cc1	2.8	18.3%	-38.6%	15.3	-11.6	i
CC(C)(C)OC(=O)N(CCc1ccccc1)Cc1cccc(OCc2cccc(NC(=O)c3ccccc3)c2)c1	-13.0	4.1%	8.1%	5.5	?	i
CN(C)CCN(C(=O)c1ccc2ccccc2c1)c1nc2cc3c(cc2s1)OCO3	-3.5	.	-1.2%	0.0	-4.6	i
CC(NCc1ccc(-c2ccccc2)cc1)C(O)c1ccccc1 (stereo not drawn)	-8.1	?	-61.8%	4.1	-95.8*	?
c1ccc2c(c1)CCN(CCCNc1nc3ccccc3n3cnnc13)C2	-19.9	-1.3%	8.5%	-109.1*	1.1	?
O=C(Cn1c(-c2cncs2)nc2ccccc21)NCc1ccccc1	-35.2	-1.3%	4.7%	-83.6*	-4.9	i
OC(CN1CCN(c2ccccn2)CC1)Cn1c2ccccc2c2ccccc21 (stereo not drawn)	0.0	?	11.9%	0.5	-5.0	?
COc1ccc(NC(=O)Nc2nnc(-c3ccncc3)s2)cc1	3.3	3.9%[11.3 µM]	9.9%	3.4	-89.6*	i
CCC1Oc2ccc(C)cc2N(CC(=O)NC2CCCCC2)C1=O (stereo not drawn)	-2.6	4.2%	-20.1%	9.2	-8.4	i
Cc1cccc(/C=C2/Sc3ccc(C(=O)NCCN4CCCC4)cc3NC2=O)c1	-11.3	.	-55.5%	-6.7	?	?
CN(C(=O)Nc1ccc(Cl)cc1Cl)[C@H]1c2cc(Br)ccc2OC[C@H]1CO	17.6	-9.1%	1.4%	-15.8	-72.6*	i
COc1ccc(-c2n[nH]c(C)c2-c2cscn2)c(O)c1	-0.6	0.6%	41.3%	1.7	-7.0	i
OC(Cc1cccc(Br)c1)c1ncc(-c2ccccc2C(F)(F)F)[nH]1 (stereo not drawn)	3.5	-15.8%	.	9.5	3.3	i
O=C(CN1C(=O)c2ccccc2S1(=O)=O)Nc1ccc([N+](=O)[O-])cc1	-8.5	-26.7%	11.9%	-15.4	-4.8	i
CCOC(=O)Nc1ccc2c(CN(C)Cc3ccc(F)cc3)cc(=O)oc2c1	1.7	-5.7%	-14.7%	8.0	28.7	i
Cc1ccc(C2Nc3cccc4cccc(c34)N2)s1	-2.8	1.9%	3.16µM*	-60.6*	-8.2	i
O=c1c2c([N+](=O)[O-])cc([N+](=O)[O-])cc2sn1Cc1ccccc1	-4.5	?	-79.1%	?	-105.1*	?
SMILES	DRD3 agonist	ATXN2 expr inh	a7 integrin act	D3 antag	IL-1B inflam inh	ATXN viability
CC(C)n1nc(-c2cc3cc(O)ccc3[nH]2)c2c(N)ncnc21	-12.0	5.01µM*	.	.	.	?
NC(=O)c1ccccc1N/C=C/C(=O)c1ccc(F)cc1	-0.6	.	17.8%	-4.8	-5.5	i
CCCCCn1nc(C(=O)OCC(=O)c2c(N)n(C)c(=O)n(C)c2=O)c2ccccc2c1=O	17.0	-9.4%	3.2%	68.9	-52.5*	i
O=C(CCNC(=O)Cn1cnc2ccccc2c1=O)NCC1COc2ccccc2O1 (stereo not drawn)	5.7	-3.4%	-54.7%	-57.9*	18.6	i
Cc1ccc(C(=O)C2=C(O)C(=O)N(Cc3cccnc3)C2c2cccc(Oc3ccccc3)c2)o1 (stereo not drawn)	1.8	-22.7%	-19.6%	-69.3*	22.1	i
COc1cccc(C(=O)N2CCC[C@H]2C(=O)N2CCC[C@H]2C(=O)NCc2ccc(F)cc2F)c1	-5.8	-7.2%	.	0.0	25.7	i
Cc1ccccc1C(=O)OCC(=O)NCC1COc2ccccc2O1 (stereo not drawn)	0.8	7.4%	-6.1%	7.3	0.0	i
Cc1ccc2c(c1)N(CCC(=O)NCc1cccnc1)C(=O)CO2	-4.9	-7.5%	-4.4%	8.3	0.0	i
CC(C)(C)[C@H](N)C(=O)N[C@H]1CCC2C3CC=C4C[C@@H](O)CC[C@]4(C)C3CC[C@@]21C (stereo partly drawn)	3.7	?	-52.8%	8.4	-102.2*	.
Oc1ccccc1-n1c(-c2ccccc2)ccc1-c1ccccc1	-2.2	.	16.3%	26.7	-80.5*	i
Cc1ccc(-c2[nH]ncc2/C=N/n2c(COc3ccccc3)nc3ccccc3c2=O)cc1	25.6	?	-50.6%	37.6	-91.8*	.
CCC(c1nnnn1Cc1cccs1)N1CCN(C(=O)c2ccco2)CC1 (stereo not drawn)	0.8	0.6%	-8.9%	-1.5	5.3	i
COc1ccc(CNc2cccc3[nH]c(C(F)(F)F)nc23)cc1	-6.3	-25.7%	-67.1%	29.7	-70.9*	i
CCN(C(=O)COC(=O)CSc1ccc(C)cc1C)c1c(N)n(Cc2ccccc2)c(=O)[nH]c1=O	-4.0	.	-17.3%	-13.4	2.4	i
Oc1c(Br)cc(Cl)cc1C=Nc1ccccc1Br	-19.9	-21.9%	-16.9%	-72.6*	-0.4	i
CC1(C(=O)Nc2ccc3c(c2)OCCO3)CCN1C(=O)C/C=C/c1ccccc1 (stereo not drawn)	-5.6	-1.6%	.	0.0	-5.9	i
COc1cc(C)c(C)cc1S(=O)(=O)N1CCN(Cc2ccc3c(c2)OCO3)CC1	-16.2	-1.0%	2.9%	-54.5*	-8.7	i
CC1CCN(S(=O)(=O)c2ccc3c(c2)N(CC(=O)NCCCN2CCCC(C)C2)C(=O)CO3)CC1 (stereo not drawn)	-17.8	-4.6%	-28.1%	-89.0*	-16.8	i
